# Source: paper PMC11006913
# Where a chain is given by its changes, count along the chain named.
# Key:
# Assay in all cases: PBM; 200 nM protein, PBS
# Conditions in all cases: dsDNA, one strand shown
# CRX [1] = molecular target: CRX (Homo sapiens, UniProt O43186 26-111)
# CRX [2] = molecular target: CRX (Homo sapiens, UniProt O43186 26-111, E42D)
# CRX [3] = molecular target: CRX (Homo sapiens, UniProt O43186 26-111, R41L)
# NKX2-4 = molecular target: T1, NKX2-4 (Homo sapiens, UniProt Q9H2Z4 175-261, P217L)
# T1 sequence: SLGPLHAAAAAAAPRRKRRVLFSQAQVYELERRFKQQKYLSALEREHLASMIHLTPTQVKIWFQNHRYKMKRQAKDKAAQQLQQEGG
# HOXC10 = HOXC10 (Homo sapiens, UniProt Q9NYD6 254-340, K271E)
# HOXC10, sequence (Q9NYD6 254-340 K271E): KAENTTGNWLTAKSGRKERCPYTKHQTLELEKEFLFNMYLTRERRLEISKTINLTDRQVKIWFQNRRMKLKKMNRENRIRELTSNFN
# SIX6 [4] = molecular target: T2, SIX6 (Homo sapiens, UniProt O95475 114-200, L167I)
# T2 sequence: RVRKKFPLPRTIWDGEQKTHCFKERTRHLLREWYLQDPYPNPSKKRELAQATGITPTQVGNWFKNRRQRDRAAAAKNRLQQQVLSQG
# SIX6 [5] = molecular target: T3, SIX6 (Homo sapiens, UniProt O95475 114-200, L143V)
# T3 sequence: T2 sequence with L30V, I54L
# SIX6 [6] = molecular target: T4, SIX6 (Homo sapiens, UniProt O95475 114-200, T165P)
# T4 sequence: T2 sequence with T52P, I54L
# SIX6 [7] = molecular target: T5, SIX6 (Homo sapiens, UniProt O95475 114-200, L167M)
# T5 sequence: T2 sequence with I54M
# SIX6 [8] = molecular target: T6, SIX6 (Homo sapiens, UniProt O95475 114-200, L143M)
# T6 sequence: T2 sequence with L30M, I54L
# SIX6 [9] = molecular target: T7, SIX6 (Homo sapiens, UniProt O95475 114-200, T165G)
# T7 sequence: T2 sequence with T52G, I54L
# SIX6 [10] = molecular target: T8, SIX6 (Homo sapiens, UniProt O95475 114-200, T139Q)
# T8 sequence: T2 sequence with T26Q, I54L
# SIX6 [11] = molecular target: T9, SIX6 (Homo sapiens, UniProt O95475 114-200, L167V)
# T9 sequence: T2 sequence with I54V
# SIX6 [12] = molecular target: T10, SIX6 (Homo sapiens, UniProt O95475 114-200, T165I)
# T10 sequence: T2 sequence with T52I, I54L
# HOXB9 [13] = molecular target: HOXB9 (Homo sapiens, UniProt P17482 171-250)
# HOXB9 (Homo sapiens, UniProt P17482 171-250), sequence (P17482 171-250): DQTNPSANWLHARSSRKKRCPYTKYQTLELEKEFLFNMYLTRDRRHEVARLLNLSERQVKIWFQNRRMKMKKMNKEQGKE
# HOXB9 [14] = molecular target: HOXB9 (Homo sapiens, UniProt P17482 171-250, R186Q)
# HOXB9 (Homo sapiens, UniProt P17482 171-250, R186Q), sequence (P17482 171-250 R186Q): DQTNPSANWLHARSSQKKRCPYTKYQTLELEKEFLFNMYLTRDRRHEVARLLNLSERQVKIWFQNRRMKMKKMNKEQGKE
# NKX3-2 [15] = molecular target: NKX3-2 (Homo sapiens, UniProt P78367 192-278, P234S)
# NKX3-2 (Homo sapiens, UniProt P78367 192-278, P234S), sequence (P78367 192-278 P234S): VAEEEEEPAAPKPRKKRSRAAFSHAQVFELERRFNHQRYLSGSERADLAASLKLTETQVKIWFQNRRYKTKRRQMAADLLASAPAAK
# NKX3-2 [16] = molecular target: NKX3-2 (Homo sapiens, UniProt P78367 192-278)
# NKX3-2 (Homo sapiens, UniProt P78367 192-278), sequence (P78367 192-278): as the sequence (P78367 192-278 P234S) above, with S43P counted along it
# CRX (Homo sapiens, UniProt O43186 26-111, E42D), sequence (O43186 26-111 E42D): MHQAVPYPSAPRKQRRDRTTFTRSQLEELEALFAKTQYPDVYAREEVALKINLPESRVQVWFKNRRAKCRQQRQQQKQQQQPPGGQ
# CRX (Homo sapiens, UniProt O43186 26-111, R41L), sequence (O43186 26-111 R41L): as the sequence (O43186 26-111 E42D) above, with R16L, D17E counted along it
# CRX (Homo sapiens, UniProt O43186 26-111), sequence (O43186 26-111): as the sequence (O43186 26-111 E42D) above, with D17E counted along it
sequence,measurement,setting,value
GCCGTCGC,binding signal,CRX [1],"8.32 upbm affinity estimate (log intensity, higher = more binding, comparable within an allelic series)"
same,binding signal,CRX [2],"8.21 upbm affinity estimate (log intensity, higher = more binding, comparable within an allelic series)"
same,binding signal,CRX [3],"8.17 upbm affinity estimate (log intensity, higher = more binding, comparable within an allelic series)"
ACGCTGCG,binding signal,NKX2-4,"9.63 upbm affinity estimate (log intensity, higher = more binding, comparable within an allelic series)"
CCAGCGCA,binding signal,HOXC10,"10 upbm affinity estimate (log intensity, higher = more binding, comparable within an allelic series)"
GCCGGTCC,binding signal,CRX [1],"8.03 upbm affinity estimate (log intensity, higher = more binding, comparable within an allelic series)"
same,binding signal,CRX [2],"8.04 upbm affinity estimate (log intensity, higher = more binding, comparable within an allelic series)"
same,binding signal,CRX [3],"8.24 upbm affinity estimate (log intensity, higher = more binding, comparable within an allelic series)"
CGCACGCC,binding signal,SIX6 [4],"8.9 upbm affinity estimate (log intensity, higher = more binding, comparable within an allelic series)"
same,binding signal,SIX6 [5],"8.88 upbm affinity estimate (log intensity, higher = more binding, comparable within an allelic series)"
same,binding signal,SIX6 [6],"8.83 upbm affinity estimate (log intensity, higher = more binding, comparable within an allelic series)"
same,binding signal,SIX6 [7],"9.01 upbm affinity estimate (log intensity, higher = more binding, comparable within an allelic series)"
same,binding signal,SIX6 [8],"8.91 upbm affinity estimate (log intensity, higher = more binding, comparable within an allelic series)"
same,binding signal,SIX6 [9],"8.9 upbm affinity estimate (log intensity, higher = more binding, comparable within an allelic series)"
same,binding signal,SIX6 [10],"8.93 upbm affinity estimate (log intensity, higher = more binding, comparable within an allelic series)"
same,binding signal,HOXC10,"10 upbm affinity estimate (log intensity, higher = more binding, comparable within an allelic series)"
same,binding signal,SIX6 [11],"8.9 upbm affinity estimate (log intensity, higher = more binding, comparable within an allelic series)"
same,binding signal,SIX6 [12],"8.9 upbm affinity estimate (log intensity, higher = more binding, comparable within an allelic series)"
GCGAGCGC,binding signal,HOXB9 [13],"8.32 upbm affinity estimate (log intensity, higher = more binding, comparable within an allelic series)"
same,binding signal,HOXB9 [14],"8.42 upbm affinity estimate (log intensity, higher = more binding, comparable within an allelic series)"
AGAGCGCG,binding signal,CRX [1],"8.2 upbm affinity estimate (log intensity, higher = more binding, comparable within an allelic series)"
same,binding signal,CRX [2],"8.22 upbm affinity estimate (log intensity, higher = more binding, comparable within an allelic series)"
same,binding signal,CRX [3],"8.22 upbm affinity estimate (log intensity, higher = more binding, comparable within an allelic series)"
CCGTAGGC,binding signal,NKX3-2 [15],"10.5 upbm affinity estimate (log intensity, higher = more binding, comparable within an allelic series)"
same,binding signal,NKX3-2 [16],"10.4 upbm affinity estimate (log intensity, higher = more binding, comparable within an allelic series)"
ACCGTCCG,binding signal,CRX [1],"8.31 upbm affinity estimate (log intensity, higher = more binding, comparable within an allelic series)"
same,binding signal,CRX [2],"8.44 upbm affinity estimate (log intensity, higher = more binding, comparable within an allelic series)"
same,binding signal,CRX [3],"8.35 upbm affinity estimate (log intensity, higher = more binding, comparable within an allelic series)"
AATAATTG,binding signal,HOXB9 [13],"11.3 upbm affinity estimate (log intensity, higher = more binding, comparable within an allelic series)"
same,binding signal,HOXB9 [14],"11.1 upbm affinity estimate (log intensity, higher = more binding, comparable within an allelic series)"
CAGCCAGG,binding signal,SIX6 [4],"9.07 upbm affinity estimate (log intensity, higher = more binding, comparable within an allelic series)"
same,binding signal,SIX6 [5],"8.86 upbm affinity estimate (log intensity, higher = more binding, comparable within an allelic series)"
same,binding signal,SIX6 [6],"8.91 upbm affinity estimate (log intensity, higher = more binding, comparable within an allelic series)"
same,binding signal,SIX6 [7],"9.02 upbm affinity estimate (log intensity, higher = more binding, comparable within an allelic series)"
same,binding signal,SIX6 [8],"9.06 upbm affinity estimate (log intensity, higher = more binding, comparable within an allelic series)"
same,binding signal,SIX6 [9],"9.14 upbm affinity estimate (log intensity, higher = more binding, comparable within an allelic series)"
same,binding signal,SIX6 [10],"9.1 upbm affinity estimate (log intensity, higher = more binding, comparable within an allelic series)"
same,binding signal,SIX6 [11],"9.01 upbm affinity estimate (log intensity, higher = more binding, comparable within an allelic series)"
same,binding signal,SIX6 [12],"8.99 upbm affinity estimate (log intensity, higher = more binding, comparable within an allelic series)"
GCCAGACC,binding signal,SIX6 [4],"9.01 upbm affinity estimate (log intensity, higher = more binding, comparable within an allelic series)"
same,binding signal,SIX6 [5],"8.79 upbm affinity estimate (log intensity, higher = more binding, comparable within an allelic series)"
same,binding signal,SIX6 [6],"8.91 upbm affinity estimate (log intensity, higher = more binding, comparable within an allelic series)"
same,binding signal,SIX6 [7],"9.01 upbm affinity estimate (log intensity, higher = more binding, comparable within an allelic series)"
same,binding signal,SIX6 [8],"8.95 upbm affinity estimate (log intensity, higher = more binding, comparable within an allelic series)"
same,binding signal,SIX6 [9],"9.08 upbm affinity estimate (log intensity, higher = more binding, comparable within an allelic series)"
same,binding signal,SIX6 [10],"9.06 upbm affinity estimate (log intensity, higher = more binding, comparable within an allelic series)"
same,binding signal,SIX6 [11],"8.94 upbm affinity estimate (log intensity, higher = more binding, comparable within an allelic series)"
same,binding signal,SIX6 [12],"8.93 upbm affinity estimate (log intensity, higher = more binding, comparable within an allelic series)"
